GRP78 ERSR act = qHTS for Inducers of the Endoplasmic Reticulum Stress Response (ERSR) in Human Glioma: qHTS; U87-MG GRP78 promoter luciferase reporter, 16 h; Potency, µM, inactives show at the top dose activation, hits mostly activators; hit rate 0.02% among 420,000; AID 602332, 2012; further: series mostly up to about 76 µM; % of control where 0% means no effect; nearly all actives have a fitted effect of over 35% in size
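Stably transfected U87-MG human glioma cells carrying a GRP78-based luminescent sensor were seeded at 1000 cells/well, pin-dosed with compounds and incubated 16 h. Luciferase reagent was then added, and end-point luminescence was read after 10 min at room temperature.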
Sfp PPTase inh = qHTS Assay for Inhibitors of Bacillus subtilis Sfp phosphopantetheinyl transferase (PPTase); Biochemical Sfp PPTase activity, qHTS; hit rate 3.5% among 310,000; 4'-phosphopantetheinyl transferase ffp (Bacillus subtilis), Q9F4F7; AID 1490, 2009; Potency, µM, inactives show largest response in the series, negative = inhibition, actives largely listed as inhibitors;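 further: the enzyme is Sfp with the accession as filed and its product quenches rhodamine fluorescence; 0% = enzyme reaction without inhibitor and -100% = no enzyme wells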
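After 15 min at room temperature with compound, 15 nM Sfp received 5 uM rhodamine-CoA plus 12.5 uM BHQ-2-ybbR (50 mM Hepes pH 7.6, 10 mM MgCl2). Rate came from the fluorescence difference over 30 min, ex 525/em 598 nm.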
VDR inh = Inhibitors of the vitamin D receptor (VDR): qHTS; VDR-SRC2-3 peptide fluorescence polarization, 2 h; Potency, µM, for the others: max response, negative = inhibition, actives largely listed as inhibitors; hit rate 0.93% among 400,000; further: on the % scale 0 is the no-effect control and ±100 the full control effect
Target sequence (P11473 whole entry, looked up): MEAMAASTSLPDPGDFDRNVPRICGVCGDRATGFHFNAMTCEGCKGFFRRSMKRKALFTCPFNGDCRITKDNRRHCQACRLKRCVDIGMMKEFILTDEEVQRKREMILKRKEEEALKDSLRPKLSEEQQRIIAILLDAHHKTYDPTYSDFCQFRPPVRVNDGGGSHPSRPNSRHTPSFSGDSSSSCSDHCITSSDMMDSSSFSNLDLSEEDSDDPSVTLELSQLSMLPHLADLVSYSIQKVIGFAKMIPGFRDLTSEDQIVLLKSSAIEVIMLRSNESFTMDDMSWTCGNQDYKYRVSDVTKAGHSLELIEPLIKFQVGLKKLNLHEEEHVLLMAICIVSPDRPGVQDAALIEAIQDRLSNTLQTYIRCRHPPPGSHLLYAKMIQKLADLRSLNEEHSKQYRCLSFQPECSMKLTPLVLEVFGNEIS
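Two reagent solutions held at 4 deg C in the dark were dispensed, compounds pinned at 23 nl, and the mixture incubated 2 h at room temperature. Read-out: fluorescence polarization of VDR–SRC2-3 peptide binding.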
G9a block = qHTS Assay for Inhibitors of Histone Lysine Methyltransferase G9a. AID 504332, 2011. hit rate 8.8% among 350,000. Potency, µM (series often up to 102 µM), inactives show at the highest dose activity, negative = inhibition, usual class: inhibitors. G9a H3K9 monomethylation, AlphaScreen, 2 h; further: on the % scale 0 is the no-effect control and ±100 the full control effect; nearly all actives have a fitted effect of over 75% in size
Target sequence (Q96KQ7 913-1193 limits assumed): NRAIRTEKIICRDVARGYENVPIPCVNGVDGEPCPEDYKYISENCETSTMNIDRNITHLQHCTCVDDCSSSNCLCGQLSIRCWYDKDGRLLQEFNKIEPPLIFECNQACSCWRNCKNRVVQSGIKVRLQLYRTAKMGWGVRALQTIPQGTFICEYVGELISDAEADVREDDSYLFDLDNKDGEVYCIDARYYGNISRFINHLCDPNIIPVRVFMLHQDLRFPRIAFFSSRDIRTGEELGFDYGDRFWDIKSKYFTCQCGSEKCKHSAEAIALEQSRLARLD
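Methyltransferase reactions run at room temperature for 2 h (20 nM enzyme, 500 nM biotin-H3K9 peptide, 20 uM SAM) after a 15 min compound preincubation; product detected by AlphaScreen beads and anti-H3K9me1 antibody.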
12-LOX inh = Primary qHTS assay for inhibitors of human arachidonate 12S-lipoxygenase (ALOX12): Round 2. Polyunsaturated fatty acid lipoxygenase ALOX12 (Homo sapiens), P18054. Potency, µM (doses to about 108 µM), without a hit: at the top dose activity change, negative = inhibition, hits mostly inhibitors. hit rate 1.1% among 580,000. AID 1671190, 2021. purified 12hLO, xylenol orange hydroperoxide absorbance; further: on the % scale 0 is the no-effect control and ±100 the full control effect
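Hydroperoxide product was detected by ferrous iron/xylenol orange as the 573 to 405 nm absorbance ratio. Arachidonic acid at 40 uM (final) was turned over for 30 min at room temperature by 150 nM human 12hLO, pH 7.0 Hepes buffer, after 15 min compound preincubation.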
* hit, by the source's call; ? = inconclusive; . = not tested or not shown; [ ] = dose if it differs, or a comment. This is one part of a sample in which hits are shown more often than they occur. The call rests on the fitted dose curve; in most records, active means well fitted curve in the direction sought with a large enough effect; inconclusive means small, poorly fitted or top-dose-only effect, or another doubt; inactive means no such curve, though single readings can be large; an effect the other way counts as inactive or inconclusive. Potency means the concentration at half of the fitted maximal effect.

SMILES	GRP78 ERSR act	Sfp PPTase inh	VDR inh	G9a block	12-LOX inh
O=C(Nc1nc(=O)[nH]s1)c1ccccc1	0.6%	-4.3%	6.3%	3.1%	1.6%
O=C1Cc2c(-c3cccc4ccccc34)n[nH]c2CN1CCc1ccncc1	.	.	.	.	52.5%[176 µM]
Cc1ccc(NC(=O)CC(=O)Nc2ccc(C)cc2C)c(C)c1	-5.3%	1.5%	2.1%	5.5%	-20.9%
O=C(NCc1ccco1)c1ccccc1Br	-4.5%	17.1%	?	9.4%[12.7 µM]	1.5%
CN(C)CC(C)(C)CNC(=S)NCc1ccc2c(c1)OCO2	-2.8%	?	-22.4%	8.91µM*	?
O=C(CNC(=O)c1ccccc1)Sc1ccccc1	5.2%	.	44.7µM*	.	-11.8%
CCCCc1nc(Cl)c(CN2CCCC(COc3ccccc3C(=O)NC3CC3)C2)[nH]1 (centres undefined)	.	.	.	.	21.9%
CN(CCOc1ccccc1)CC(=O)Nc1ccc(Cl)c(S(=O)(=O)N(C)C)c1	-5.4%	56.2µM*	5.0%	8.91µM*	-18.1%
Cc1[nH]c2ccccc2c1SCc1n[nH]c(=S)n1C	0.0%	-11.1%	-9.0%	3.98µM*	?
Cc1ccc(-n2cc(CNCCc3ncc(C)[nH]3)c(-c3ccc(F)cc3)n2)cc1	-7.9%	56.2µM*	-1.4%	-22.3%	-20.6%
CCCCN(CC)C(=O)c1ccc2nc(C)c(C)nc2c1	.	.	.	.	-0.9%
CN1CCc2c(sc(NC(=O)Cc3ccccc3)c2C(N)=O)C1	-2.3%	-5.0%	-12.0%	-8.1%	?
O=C(Nc1cccc(-c2cn3c(n2)SCC3)c1)c1ccc2c(c1)OCO2	-5.9%	14.7%	0.5%	44.7µM*	2.9%
COc1ccc(Cl)cc1NC(=O)C(C)Sc1nncn1C (centres undefined)	-4.3%	14.4%	-1.9%	-0.5%	8.6%
COC(=O)CSCc1nc2ccccc2[nH]c1=O	-2.7%	-28.7%	?	20µM*	?
CCOC(=O)C(C)Oc1cc2oc(=O)cc(C)c2cc1Cl (centres undefined)	.	.	.	.	27.3%
Cc1ccc(NC(=O)COC(=O)Cn2cnc3ccccc32)cc1S(=O)(=O)N(C)C	-4.3%	3.6%	-17.9%	50.1µM*	2.5%
COc1ccc(CN2CCCn3nc(C)c(-c4ccccc4Oc4ccccc4)c32)cc1O	.	.	.	.	-2.9%
CCSc1ncc(/C=N/Nc2ccc(F)cc2)n1C	7.4%	-0.2%	-5.4%	25.1µM*	0.7%
S=C(NCc1cccc(Cl)c1)NCc1ccco1	1.1%	0.4%	?	.	?
CCOC(=O)N1CCC(=NNc2ccnc3cc(Cl)ccc23)CC1	-4.7%	3.6%	-10.5%	35.5µM*	?
C=CCNc1nc(N)c([N+](=O)[O-])c(Nc2ccccc2OC)n1	-6.9%	16.0%	4.7%	-0.4%	0.0%
O=C1CCCC(=O)C1C1c2ccccc2CCN1C(=O)CCl (centres undefined)	2.3%	3.6%	11.6%	-25.4%	?
O=[N+]([O-])c1cccc(/C=N/NS(=O)(=O)c2ccccc2)c1	-2.4%	0.0%	-16.2%	.	3.9%
O=C(Nc1cccc(Cl)c1)OCC#CCCl	-1.4%	?	3.55µM*	.	.
SMILES	GRP78 ERSR act	Sfp PPTase inh	VDR inh	G9a block	12-LOX inh
COc1cc(S(=O)(=O)NCc2ccccc2Cl)ccc1-n1cnnn1	0.2%	-8.5%	-19.4%	12.6µM*	-9.1%
O=C(NCc1ccc(Cl)cc1)C1CCN(S(=O)(=O)c2cc([N+](=O)[O-])ccc2Cl)CC1	-2.7%	-28.6%	-17.8%	44.7µM*	-28.3%
CCOC(=O)c1cnc(N2CCN(c3ccccn3)CC2)c2ccccc12	.	.	.	.	9.9%
CN1c2cccc3cccc(c23)N(C)C1c1cccs1	-0.2%	-12.4%	6.1%	15.8µM*	?
CCOc1ccc(NC(=O)CSc2ncc(-c3ccc(F)cc3)o2)cc1	.	.	.	.	-11.6%
Cc1cc(NC(=O)c2ccc([N+](=O)[O-])o2)ccc1NC(=O)c1ccco1	-10.8%	3.1%	19.2%	79.4µM*	-12.8%
COc1ccc(-n2c(C)cc(/C=C3\C(=O)NN(c4ccccc4)C3=O)c2C)cc1	1.4%	1.2%	-2.3%	-18.2%	1.5%
COc1cc(CN2CCc3c([nH]c4ccccc34)C2)cc(OC)c1	-4.6%	1.6%	50.1µM*	31.6µM*	?
COc1ccccc1NC(=O)C(C)OC(=O)c1cccnc1 (centres undefined)	.	.	.	.	4.2%
Cc1cccc(C(=O)Nc2ccc(C3(C(=O)NCCC(C)C)CCCCC3)cc2)c1	.	.	.	.	7.94µM*
O=C(CSC(=S)N1CCOCC1)c1cc2ccccc2oc1=O	6.2%	-3.6%	-7.9%	70.8µM*	.
Fc1ccc(-c2nc(CC3CCNC3)no2)cc1 (centres undefined)	.	.	.	.	68.2%
Cc1ccc(NS(=O)(=O)c2c(F)cc(F)cc2Br)cc1C	.	.	.	.	14.8%
COc1ccc(C2CC(=O)Oc3c2c(=O)[nH]c2ccccc32)cc1OC (centres undefined)	.	.	.	.	-26.1%
Cn1c(=O)c2c(nc(NCCO)n2Cc2ccccc2Br)n(C)c1=O	.	.	.	.	12.0%
Cn1nc(CC(=O)NCc2ccccc2F)c2ccccc2c1=O	.	.	.	.	-18.6%
O=C(Nc1ccccc1C(=O)NCCc1ccccc1)c1cnc2ccccc2n1	.	.	.	.	-17.4%
COc1ccc(/C=C(\C#N)C(=O)Nc2cccc(C(F)(F)F)c2)c(OC)c1	.	.	.	.	30.3%
COc1ccc(C(=O)/C=C/Nc2ccc(S(=O)(=O)Nc3cc(OC)nc(OC)n3)cc2)c(OC)c1	-3.1%	-3.8%	15.5%	25.1µM*	-14.4%
COc1ccc(C2CC(=O)c3cc(-c4nc(-c5cccc([N+](=O)[O-])c5)cs4)c(=O)n(-c4ccc(C)c(C)c4)c3C2)cc1 (centres undefined)	-3.9%	.	-24.2%	11.2µM*	-13.6%
CN1C2=CC=CC=CC2=[N+](C)C12C=CC(=[N+]([O-])[O-])C=C2[N+](=O)[O-] (centres undefined)	2.7%	-15.2%	-0.4%	31.6µM*	-8.2%
CN(CC(=O)Nc1cccc(F)c1)C(=O)c1cc(-c2cccs2)nn1-c1ccccc1	-4.6%	.	-5.1%	50.1µM*	-27.3%
COc1ccccc1N=Nc1c(C)[nH][nH]c1=O	0.9%	-18.8%	11.2%	35.5µM*	0.0%
C#CCOCCOCCOCCNc1nc(N2CCN(C(=O)C(Cc3cc4ccccc4[nH]3)n3cc(C(N)C(C)CC)nn3)CC2)nc(N2CCN(C(=O)C(Cc3cc4ccccc4[nH]3)n3cc(C(N)C(C)CC)nn3)CC2)n1 (centres undefined)	-3.1%	17.8µM*	38.0%	-102.6%[59 µM]	.
O=C(NCC(O)c1ccc(F)cc1F)c1ccc(=O)[nH]c1 (centres undefined)	.	.	.	.	14.7%
